About 4,100 (1.2%) of roughly 330,000 compounds were called active. No stated cut-off is given here; in the data, active means inhibition above about 50%; inactive means the rest. The list comes from a sample in which actives are over-represented; it also holds similar structures and randomly drawn compounds.
Target: Sentrin-specific protease 8 (Homo sapiens) (UniProt Q96LD8)
Assay: SENP8 protease inhibitors, primary screen, biochemical, luminescence (AID 2540)
Details: purified SENP8, Z-RLRGG-aminoluciferin cleavage, at 10 µM, hits give high values

Sentrin-specific protease 8 (Homo sapiens), sequence (Q96LD8 whole entry, looked up): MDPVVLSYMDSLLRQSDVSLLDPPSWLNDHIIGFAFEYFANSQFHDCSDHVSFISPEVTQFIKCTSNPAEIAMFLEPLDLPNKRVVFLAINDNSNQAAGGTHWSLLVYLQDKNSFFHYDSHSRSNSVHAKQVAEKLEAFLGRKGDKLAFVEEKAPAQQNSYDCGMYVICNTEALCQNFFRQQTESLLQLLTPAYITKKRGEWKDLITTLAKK

SMILES | inhibition
CN(C)P(=S)(Nc1ccccc1)C(Cl)(Cl)Cl (stereo not given) | -7.38% (inactive)
COc1ccccc1CN1CCN(C(=O)Cc2ccccc2)CC1 | -9.12% (inactive)
CCOc1ccc(CN(CCCl)CCCl)cc1C(=O)OC | -7.06% (inactive)
COc1cc(Cn2c(N)c(C(=O)NCc3ccco3)c3nc4ccccc4nc32)cc(OC)c1OC | 90.9% (active)
COc1cccc(-c2nc3ccc(N4CCN(C)CC4)cc3[nH]2)c1 | 57.4% (active)
CC(=O)c1ccc(OC(NC(=O)Cc2ccccc2)C(Cl)(Cl)Cl)cc1 (stereo not given) | -0.124% (inactive)
CCOC(=O)c1c(N)n(CCN2CCOCC2)c2nc3ccccc3nc12 | 2.3% (inactive)
CCOC(=O)c1c(N)n(Cc2ccccc2)c2nc3ccccc3nc12 | 9.31% (inactive)
Cc1nc2ccc(N3CCN(C)CC3)cc2nc1C | -5.08% (inactive)
CN1CCN(c2cc(N3CCNCC3)ccc2[N+](=O)[O-])CC1 | 2.96% (inactive)

From PubChem BioAssay AID2540 (Sanford-Burnham Center for Chemical Genomics, 2010)
